The text below walks through data of the supplement of paper PMC9399229.

Several values for one entry are separate records, joined by “and”; a condition that tells them apart may be missing. Identical values can stand only once. Counter-ions that a name gives are not always drawn. ± gives the standard deviation of the averaged measurements. In all, about 1,900 compounds were measured (“relative cell viability (CellTiter-Glo), compound alone”: median about 1, lowest 2% from about 0.16 on). What follows is part of a selection rich in the lowest values, with near analogues and random picks from the rest.

The assay concerns Hep3B. Description: relative cell viability (CellTiter-Glo), compound alone (fraction); higher = more viable cells (less growth inhibition). Conditions: cabozantinib 0 µM; 4 days.
For the compound `CN1CCN(c2ccc(Nc3cc(-c4cccc(-n5ccc6cc(C7CC7)cc(F)c6c5=O)c4CO)cn(C)c3=O)nc2)CC1`, the relative cell viability is 1.1 ± 0.14.

Compound `Cc1cc(NC(=O)c2cccc(NC(=O)/C=C/CN(C)C)c2)ccc1Nc1nccc(-c2cccnc2)n1` gave a relative cell viability of 0.837 ± 0.011.

The compound `O=C(c1cncc(Br)c1)N1CCC(N2CCCC2)CC1` yielded a relative cell viability of 1.03 ± 0.058.

Take `O=C(COc1cccc2c(=O)[nH]ccc12)c1ccccc1`: the relative cell viability was determined as 1.16 ± 0.033.

`CC(C)c1ccc(NC(=O)Cn2cnc3c2c(=O)n(C)c(=O)n3C)cc1` came in with a relative cell viability of 1.02 ± 0.041.

`Cc1ccc(C(=O)N(CCCN)[C@@H](c2oc3cc(Cl)ccc3c(=O)c2Cc2ccccc2)C(C)C)cc1` gave a relative cell viability of 0.245 ± 0.0053.

Consider `CC1=C(C(=O)Nc2cc3cn[nH]c3cc2F)C(c2ccc(C(F)(F)F)cc2)CC(=O)N1` (configuration not stated), for which the relative cell viability amounted to 1.3 ± 0.16.

`CN(C)C(=S)NN=C(c1ccccn1)c1ccccn1`: the relative cell viability came to 0.265 ± 0.025.

The compound `C/C(=N\NC(=S)N1CCC1)c1ccccn1` came in with a relative cell viability of 0.0813 ± 0.0087.

In the case of `CCN(CC)C(=S)SSC(=S)N(CC)CC` [Disulfiram], the relative cell viability came out at 0.134 ± 0.012.

`CN1CCN(c2ccc(OC(F)(F)F)c(Nc3ncc4c(n3)-c3c(c(C(N)=O)nn3CCO)CC4)c2)CC1` had a relative cell viability of 0.48 ± 0.02.

Turning to `O=C(N/N=C/c1ccc(O)c(O)c1)c1cc2ccccc2cc1O` [Dynasore], the relative cell viability stood at 0.932 ± 0.05.

As to `Cc1nc2c([nH]1)-c1ccccc1N(C(=O)c1ccc(NC(=O)c3ccccc3-c3ccccc3)cc1)CC2` [Conivaptan HCl], the relative cell viability is 1.12 ± 0.15.

As for `C[C@@H](O[C@H]1OCCN(Cc2nn(P(=O)(O)O)c(=O)[nH]2)[C@H]1c1ccc(F)cc1)c1cc(C(F)(F)F)cc(C(F)(F)F)c1` [Fosaprepitant dimeglumine salt], the relative cell viability was determined as 1.04 ± 0.1.

In turn, `O=C(O)C1=CO[C@@H](O[C@@H]2O[C@H](CO)[C@@H](O)[C@H](O)[C@H]2O)[C@@H]2C(CO)=CC[C@H]12` [Geniposidic acid] had a relative cell viability of 1.04 ± 0.16.

`CNC(=O)c1ccccc1Nc1nc(Nc2ccc(N3CCOCC3)cc2OC)ncc1Cl` had a relative cell viability of 0.273 ± 0.0076.

In turn, `COc1cc(N2CCC(N)CC2)ccc1Nc1ncc(Cl)c(-c2c[nH]c3ccccc23)n1` came in with a relative cell viability of 0.138 ± 0.00027.

As to `CCOc1cc(N2CCC(O)CC2)ccc1Nc1ncc2c(n1)N(C)c1ccccc1C(=O)N2C`, the relative cell viability amounted to 1.14 ± 0.05.

Turning to `Nc1ncnc2c1C(=O)N(c1ccc([C@H]3CC[C@H](CC(=O)O)CC3)cc1)CCO2`, the relative cell viability came to 1.289 ± 0.0053.

`CC(C)C[C@H](NP(=O)(O)O[C@@H]1O[C@@H](C)[C@H](O)[C@@H](O)[C@H]1O)C(=O)N[C@@H](Cc1c[nH]c2ccccc12)C(=O)O` [Phosphoramidon Disodium Salt] registered a relative cell viability of 1.169 ± 0.0058.

Consider `Cn1nnc2c(C(N)=O)ncn2c1=O` [Temozolomide], for which the relative cell viability worked out at 1.25 ± 0.15.

Regarding `Cc1cc(N2CCOCC2)ccc1Nc1nc(NC2CCCCC2)c2[nH]cnc2n1`, the relative cell viability stood at 0.971 ± 0.072.

Compound `CC(C)(C)c1ccc(-c2nc3ccccc3[nH]2)cc1` returned a relative cell viability of 0.591 ± 0.042.

`COc1cc2c(c(OC)c1OC)-c1c(cc3c(c1OC)OCO3)CC(C)C(C)C2` (configuration not stated) [Schisandrin B (Sch B)] came in with a relative cell viability of 0.988 ± 0.053.

For the compound `Nc1ccc2ncnc(NCCc3ccc(Oc4ccccc4)cc3)c2c1`, the relative cell viability came out at 1.22 ± 0.066.

Turning to `Cn1nnc(-c2ccc3c(c2)[nH]c2nc(Cc4ccccc4)nc(NC4CCC(N)CC4)c23)n1` (configuration not stated), the relative cell viability was determined as 0.194 ± 0.0028.

`CN(C)CCC[C@@]1(c2ccc(F)cc2)OCc2cc(C#N)ccc21` [Escitalopram Oxalate] yielded a relative cell viability of 1.13 ± 0.13.

On to `N#CSc1cc(SC#N)c(N)nc1N`, for which the relative cell viability was determined as 1.061 ± 0.0035.

For `CCOC(=O)c1ccc(N2NC(=O)C(=Cc3ccc([N+](=O)[O-])o3)C2=O)cc1`, the relative cell viability came out at 0.977 ± 0.14.

`Cn1cc(-c2ccc3c(c2)CCN3C(=O)Cc2cccc(C(F)(F)F)c2)c2c(N)ncnc21` displayed a relative cell viability of 1.34 ± 0.066.

For the compound `CC(C)(C)c1cc(C(=O)C(C#N)=NNc2cccc(Cl)c2)no1`, the relative cell viability is 1.11 ± 0.17.

`O=C(NC1CCOCC1)c1ccc(-c2cc(-c3c[nH]nc3-c3ccccn3)ccn2)cc1` yielded a relative cell viability of 1.23 ± 0.2.

With `O=C(NC1CCNCC1)c1n[nH]cc1NC(=O)c1c(Cl)cccc1Cl`, the relative cell viability was 0.157 and 0.162.

For `CC(=O)OCOC(=O)CN(CC(=O)OCOC(C)=O)c1ccccc1OCCOc1ccccc1N(CC(=O)OCOC(C)=O)CC(=O)OCOC(C)=O`, the relative cell viability came to 1.12 ± 0.016.

With `CNC(=O)[C@@H](c1ccccc1)N1CCc2cc(OC)c(OC)cc2[C@@H]1CCc1ccc(C(F)(F)F)cc1` [Almorexant HCl], the relative cell viability came to 1.19 ± 0.11.

The compound `Cc1c(N(C)C)c(=O)n(-c2ccccc2)n1C` [Amidopyrine] returned a relative cell viability of 1.07 ± 0.062.

With `COc1ccc2c(Oc3ccc(NC(=O)c4c(C)n(CC(C)(C)O)n(-c5ccccc5)c4=O)nc3)ccnc2c1`, the relative cell viability is 1.16 ± 0.024.

`O=C(NNc1nc2cc(F)ccc2n2cccc12)c1cnccn1` came in with a relative cell viability of 0.383 ± 0.013.

Compound `C=C1C(=O)[C@]23[C@H](O)[C@H]1CC[C@H]2[C@@]12CO[C@]3(O)[C@@H](O)[C@@H]1C(C)(C)CC[C@@H]2O` [Oridonin] yielded a relative cell viability of 0.9649 ± 0.0085.

On to `CCS(=O)(=O)N1CC(CC#N)(n2cc(-c3ncnc4[nH]ccc34)cn2)C1`, for which the relative cell viability was 0.983 ± 0.088.

Compound `CO[C@H]1/C=C\C=C(/C)C(=O)NC2=CC(=O)C(NCCN(C)C)=C(C[C@@H](C)C[C@H](OC)[C@H](O)[C@@H](C)/C=C(\C)[C@@H]1OC(N)=O)C2=O` [17-DMAG (Alvespimycin) HCl] gave a relative cell viability of 0.267 ± 0.043.

Compound `CN1CC[C@H](c2c(O)cc(O)c3c(=O)cc(-c4ccccc4Cl)oc23)[C@H](O)C1` [Flavopiridol HCl] registered a relative cell viability of 0.183 ± 0.015.

`CN1CC[C@H](c2c(O)cc(O)c3c(=O)cc(-c4ccccc4Cl)oc23)[C@H](O)C1` [Flavopiridol (Alvocidib)] came in with a relative cell viability of 0.143 ± 0.043.

With `CC(=O)N1c2ccc(-c3ccc(C(=O)O)cc3)cc2[C@H](Nc2ccc(Cl)cc2)C[C@@H]1C`, the relative cell viability amounted to 0.698 ± 0.027.

Compound `N#Cc1c(NC(=O)c2cccc3ccccc23)sc2c1CCCC2` [JNK Inhibitor IX] gave a relative cell viability of 1.1 ± 0.056.

Take `Cc1cc2c(cc1CC(=O)c1sccc1S(=O)(=O)Nc1onc(C)c1Cl)OCO2` [Sitaxentan sodium]: the relative cell viability amounted to 1.18 ± 0.062.

`COc1cc(OC)c2c(=O)[nH]c(-c3cc(C)c(OCCO)c(C)c3)nc2c1` showed a relative cell viability of 0.805 ± 0.0086.
